“And” between values parts separate entries of the source, which are not always exact repeats. Identical values can stand only once. This is part of a sample that, as a whole, favours compounds with a hit. Of some 83,000 tested, about 20% had one in any assay.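 Step 1: grow cells in 96-well plates. Step 2: add test compound at a single concentration. Step 3: incubate 48 h. Step 4: record percent growth.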 The source made the active and inactive calls. Rule for the calls: active = growth percent below 10; inactive = the rest.

The test system of this assay is MDA-MB-468 breast. The assay is described as follows: NCI-60 one-dose screen, 48 h (100 = growth as untreated, 0 = no growth, -100 = all killed). To be noted: 10 µM unless noted.
Turning to `CS(=O)(=O)N(c1cc(-c2ccc3ncnc(Nc4ccc(F)c(Cl)c4)c3c2)cnc1Cl)S(C)(=O)=O`, the growth is -19.6% (active).

With `CC1=N/C(=C\c2cccc(Br)c2)C(=O)O1`, the growth is 107% (inactive).

With `Cc1ccccc1NC(=O)c1sc2nc3c(cc2c1N)CCCC3`, the growth is 11.8% (inactive).

For `CC(=O)C1=C(O)C=C2Oc3c(C(=O)/C=C/c4cc(Cl)cc(Cl)c4)c(O)c(C)c(O)c3[C@]2(C)C1=O`, the growth was -41.7% (active).

In the case of `COc1cc(C(=O)n2nc(N)c3c(C)cc(C)nc32)cc(OC)c1OC`, the growth was 20.3% (inactive).

Turning to `COc1cc(C(=O)/C=C/c2c(-c3cccs3)nc3ccccn23)cc(OC)c1OC`, the growth is -30.4% (active).

In the case of `COc1ccc(C(C)=O)cc1S(N)(=O)=O`, the growth was 99.4% (inactive).

Take `N#CC1C(=O)c2ccccc2C1c1ccccc1` (configuration not stated): the growth is 94.3% (inactive) and 119% (inactive).

With `COC(=O)c1c2c(c(C)[n+]([O-])c1C)C(=O)C(NCc1ccc(OC)cc1)=CC2=O`, the growth was -6.29% (active).

In the case of `O=C(c1ccccc1)c1cc2ccccc2oc1=O`, the growth is 97.3% (inactive).

As for `CCCCCN(CCCCC)CCCCCCCCN1CCCc2ccccc21`, the growth was 99.9% (inactive).

As to `CCn1c(Sc2nnc(Nc3ccccc3)s2)nc2c1c(=O)n(C)c(=O)n2C`, the growth is 91.8% (inactive).

As to `CCOc1ccc([C@@H]2[C@@H](Oc3ccccc3)C(=O)N2c2cc(OC)c(OC)c(OC)c2)cc1`, the growth was 29.4% (inactive).

Regarding `CC(=O)OCC(=O)[C@@]1(O)[C@H](C)C[C@H]2[C@@H]3C=C(C)C4=Cc5c(cnn5-c5ccc(F)cc5)C[C@]4(C)[C@H]3[C@@H](O)C[C@@]21C`, the growth was -22.6% (active).

For the compound `CCOC(=O)C(CSC(c1ccccc1)(c1ccccc1)c1ccccc1)NC(=O)C(CSC(c1ccccc1)(c1ccccc1)c1ccccc1)NC(c1ccccc1)(c1ccccc1)c1ccccc1` (configuration not stated), the growth was 101% (inactive).

As to `O=C(Nc1cccc(F)c1)Nc1cccc(Cl)c1`, the growth is 90% (inactive).

Consider `Cc1ccc2nc3c(cc2c1)CSc1nnc(-c2ccc[nH]c2=S)n1N3`, for which the growth was 111% (inactive).

As to `C=C(C)[C@@H]1CC[C@]2(C(N)=O)CC[C@]3(C)[C@H](CC[C@@H]4[C@@]5(C)CC[C@H](OCCC#N)C(C)(C)[C@@H]5CC[C@]43C)[C@@H]12`, the growth was 72.2% (inactive).

For the compound `COc1cc2c(cc1OC)C(C)N(S(N)(=O)=O)CC2` (configuration not stated), the growth is 99.6% (inactive).

Turning to `O=C1Nc2ccc(Cl)cc2/C1=C/c1ccc(OCC(=O)c2ccc(Br)cc2)cc1`, the growth was 111% (inactive).

Regarding `COc1cc(-c2nc3ccccc3o2)cc(CN2CCN(c3ccccc3)CC2)c1O`, the growth was 76.3% (inactive).

Regarding `Cn1c([N+](=O)[O-])cnc1/C=C1\Oc2cc(Cl)ccc2C1=O`, the growth is 68.7% (inactive).

With `Cc1ccc(NC(=O)CNc2cc(C(N)=O)cc(F)c2C)c(Cl)c1`, the growth is 105% (inactive).

Turning to `COc1cc(Cn2cc(F)c(=O)[nH]c2=O)cc(OC)c1`, the growth was 106% [50 µM] (inactive).

As to `O=[N+]([O-])c1cccc(N=Nc2ccc(O)cc2O)c1`, the growth is 69.6% (inactive).

As to `O=c1[nH]c2cc(O)ccc2n2cc3c(F)cccc3c12`, the growth is 28.7% (inactive).

`NNc1ccccc1C(=O)O`: the growth is 102% (inactive).

Values taken from PubChem BioAssay (NCI).
